Laboratory results: PubChem BioAssay AID1159580 (chemical genetic matrix, 2015)
Hit rate of the full screen: of about 5,500 compounds, about 2,000 (36%) were called active. Another 18% or so got no clear call; they are omitted. No stated cut-off is given here; in the data, active means normalized growth mostly below about 0.91 (no sharp cut-off); inconclusive means no clear call, values can overlap the other calls; inactive means mostly above about 0.92. The list shows a part of the results.

Test: chemical genetic growth profiling, strain panel (AID 1159580);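 further: tested at 20 µM; growth read once vehicle control cultures reached saturation at 30 °C; 1 = growth at the plate median or of vehicle wells; lower values mean less growth of the strain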
Conditions: S. cerevisiae deletion strains, growth OD

Measured: normalized growth

Cn1cnc(CCN)c1
inactive: locus YAL013W, strain DEP1, active compounds read low 1.01 | locus YAL040C, strain CLN3, active compounds read low 0.999 | locus YCL061C, strain MRC1 (second series), active compounds read low 0.995 | locus YDR363W, strain ESC2, active compounds read low 0.979 | locus YER002W, strain NOP16, active compounds read low 0.98 | locus YGR078C, strain PAC10, active compounds read low 1.01 | locus YGR229C, strain SMI1, active compounds read low 1.01 | locus YJR075W, strain HOC1, active compounds read low 1.01 | locus YMR263W, strain SAP30, active compounds read low 1 | locus YNL153C, strain GIM3, active compounds read low 1 | locus YNL175C, strain NOP13, active compounds read low 0.986 | locus YNL197C, strain WHI3, active compounds read low 0.992 | locus YNL224C, strain SQS1, active compounds read low 0.983 | locus YNL322C, strain KRE1, active compounds read low 1.01 | locus YOR083W, strain WHI5 (second series), active compounds read low 0.99
